Bioassay records deposited in PubChem by The Scripps Research Institute Molecular Screening Center.
GPR151 activ: human GPR151 activation; Q8TDV0; PathHunter beta-arrestin GPR151 cells, luminescence; activation, % at 11.2 µM; 1% of 650,000 active; AID 1508602; in the data active = activation above about 4.9%;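 note: 0% = median of compound wells and 100% = cells with positive control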
Target sequence (Q8TDV0 whole entry, looked up): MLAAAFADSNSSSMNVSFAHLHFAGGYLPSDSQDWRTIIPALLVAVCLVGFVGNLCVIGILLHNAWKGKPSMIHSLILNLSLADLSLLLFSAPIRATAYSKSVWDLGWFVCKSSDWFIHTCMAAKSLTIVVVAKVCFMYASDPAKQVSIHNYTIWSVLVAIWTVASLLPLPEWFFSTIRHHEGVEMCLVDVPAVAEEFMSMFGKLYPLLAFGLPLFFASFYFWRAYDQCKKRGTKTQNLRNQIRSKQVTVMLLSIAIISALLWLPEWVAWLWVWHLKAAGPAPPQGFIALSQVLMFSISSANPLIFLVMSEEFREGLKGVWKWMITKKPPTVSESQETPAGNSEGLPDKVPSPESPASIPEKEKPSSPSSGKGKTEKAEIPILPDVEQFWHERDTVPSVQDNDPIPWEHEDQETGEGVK
MITF primary: human MITF inhibition, primary screen; inhibition, % at 2.6 µM; AlphaScreen MITF homodimerization, bead proximity signal; O75030; AID 1259374; 0.91% of 650,000 active; in the data active = inhibition above about 50%;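 note: 0% = vehicle wells with protein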
FBW7 activator: human FBW7 E3 ligase activation, primary screen; Q969H0; AlphaScreen FBW7–phospho-cyclin E peptide binding, activator screen; normalized activity (activation), % at 26.1 µM; 0.13% of 650,000 active; in the data active = normalized activity above about 1.9%;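 note: purified mutant Fbw7 with reduced substrate affinity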
TEAD-YAP inh: TEAD-YAP interaction inhibition. HEK-TIYL cells, TEAD-Gal4/YAP UAS-luciferase luminescence. inhibition, % at 9.12 µM. 1.4% of 640,000 active. AID 1259422; in the data active = inhibition above about 32%;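 note: 0% = median of test compound wells and 100% = reference inhibitor wells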
MITF confirm: human MITF inhibition, confirmation; shares compounds with MITF primary; AlphaScreen MITF homodimerization, biotin/His-MITF beads; inhibition, % at 2.6 µM; 16% of 4,700 active;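 active = inhibition above a cutoff derived from the DMSO control wells, cut at about 28% in these data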;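 note: 0% = MITF dimer wells with DMSO only; inhibitors lower the bead chemiluminescence by keeping MITF from dimerizing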
AS interf DR: counter-screen: compounds optically interfering with AlphaScreen | IC50, µM | shares compounds with MITF primary | 6% of 480 active | AlphaScreen optical interference counterscreen, cell-free; call rule not given here
AlphaScreen intf2: counter-screen: compounds optically interfering with AlphaScreen; LysRS AlphaScreen counterscreen, signal interference, triplicate; inhibition, % at 2.6 µM; 7.6% of 4,700 active; AID 1259376; shares compounds with MITF primary;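 active = inhibition above a cutoff derived from the DMSO control wells, cut at about 30% in these data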
* = called active by the depositor; . = not tested or not shown. Most compounds without a hit are left out; they make up all but 3.5% or so of the library.

SMILES	GPR151 activ	MITF primary	FBW7 activator	TEAD-YAP inh	MITF confirm	AlphaScreen intf2	others
Cc1[nH]c2ccc(-c3nnc(SCC(=O)Nc4cccc([N+](=O)[O-])c4)n3Cc3ccccc3)cc2c1C	0	-6	0	1	.	.
COC(=O)c1cc(NS(=O)(=O)c2ccc3[nH]c(=O)c(=O)[nH]c3c2)cc(C(=O)OC)c1	0	-7	0	9	.	.
CCCCNCCOc1ccccc1F	-1	65*	0	3	-4	-7
COc1ccccc1NC(=S)N(CCN(C)C)C(C)c1ccccn1 (stereo not given)	0	66*	0	0	-50	100*
O=C(Nc1ccc(-c2cn[nH]c2)c(C(F)(F)F)c1)C1COc2ccccc2O1 (stereo not given)	0	61*	1	-37	37*	3	AS interf DR=>6.5
NCCNCCNCCN	0	91*	0	3	70*	100*
Cc1ccc(OCCn2cncn2)c(I)c1	0	60*	1	-1	8	12
CCOc1ccc(CN2CCN(C(=O)c3cccs3)CC2)cc1	-1	60*	0	8	9	14
COc1ccc(OC)c(CN2CCN(Cc3ccc(OC)c(Br)c3)CC2)c1	-1	66*	0	5	11	18
CCc1ccccc1OCCOCCNCCN	2	26	0	-5	.	.
CCN(CC)C(=O)C1CCCN(c2nc(NC3CC3)c3ncn(-c4ccsc4)c3n2)C1 (stereo not given)	-1	10	0	9	.	.
CCOC(=O)c1c(NC(=O)CSc2nnc(CNC(=O)c3cccc(C)c3)n2C)sc2c1CCCCC2	1	-12	0	-3	.	.
N#Cc1cc[n+](CC(=O)c2cccc([N+](=O)[O-])c2)cc1	1	63*	0	1	-16	-1
O=[N+]([O-])c1cc2c(cc1/C=N/Nc1ccccn1)OCO2	-1	16	0	5	.	.
CC(C)NC(=O)CCCc1nc(-c2ccccc2Cl)no1	-1	68*	0	5	10	14
COc1ccc(CN2CCN(Cc3cccc(F)c3)CC2)cc1OC	-1	64*	0	3	19	18
Cc1c(C#N)c(O)n(CCO)c(=O)c1N=Nc1ccccc1C(=O)O	-1	16	0	12	.	.
CCN1CCN(CCCCOc2ccccc2C=O)CC1	-1	58*	0	16	7	7
CCN1C(=O)NC(c2cc(Br)ccc2OC)C(C(=O)OC)=C1C (stereo not given)	4	59*	0	4	2	8
COCCn1c(Cc2cccn2C)nnc1SCC(=O)Nc1ccc(OC)cc1OC	1	9	0	7	.	.
Clc1cc(Br)ccc1OCCOCCN1CCNCC1	-1	54*	0	2	-8	-3
COc1ccc(OC)c(/C=N\NC(=O)CNc2ccccc2C)c1	-1	63*	0	14	-1	0
Cc1c(Cl)cccc1NC(=O)CC(NCc1ccccn1)C(=O)O (stereo not given)	0	90*	0	5	62*	100*
O=c1c2cc(Cl)ccc2[nH]c(=S)n1C1CCCCC1	1	8	0	2	.	.
Cc1cc(C)nc(NS(=O)(=O)c2ccc(N3C(=O)C=CC3=O)cc2)n1	1	61*	-1	-4	37*	5	AS interf DR=>6.5
SMILES	GPR151 activ	MITF primary	FBW7 activator	TEAD-YAP inh	MITF confirm	AlphaScreen intf2	others
CC(=O)c1cccc(NC(=O)Cn2ccc([N+](=O)[O-])n2)c1	0	14	0	9	.	.
COc1ccc(CN2CCCC(C(=O)N3CCCC3)C2)c(OC)c1 (stereo not given)	-1	54*	0	8	-15	-3
CC1CCN(Cc2nc3c(c(=O)n(C)c(=O)n3C)n2Cc2ccc(F)cc2)CC1	1	51*	0	2	6	13
CCOCCCNC(=O)CCc1c(C)nc2c(c(C)nn2C(C)(C)C)c1C	3	1	0	-1	.	.
COc1cc(OC)c(OC)cc1CN1CCN(Cc2cccc(Cl)c2)CC1	-1	82*	1	-1	14	19
O=C(/C=C/c1ccco1)Nc1nnc(-c2ccco2)s1	0	52*	0	30	57*	8	AS interf DR=>6.5
CCOC(=O)c1ccc(NC(=O)c2ccc3c(c2)OCCO3)cc1	0	6	0	35*	.	.
COc1ccc(Br)cc1CN1CCN(S(=O)(=O)Cc2ccccc2)CC1	-1	62*	0	16	6	26
O=C(O)c1cccc(-n2cccc2/C=C\[N+](=O)[O-])c1	0	63*	0	-8	59*	6	AS interf DR=>6.5
CNC(=O)Nc1ccc2nc(-c3ccco3)c(-c3ccco3)nc2c1	0	110*	-1	16	110*	15	AS interf DR=>6.5
COC(=O)C1=NNC2C(=O)N(c3cccc(Br)c3)C(=O)C12 (stereo not given)	1	4	0	-6	.	.
COC(=O)CN1CCN(Cc2nc3ccccc3[nH]2)CC1	-1	52*	0	-11	6	14
COc1ccccc1NC(=O)NC1(C(=O)N2CCc3ccccc32)CCCCC1	0	7	0	4	.	.
O=C(N/N=C/c1ccccn1)c1ccc([N+](=O)[O-])cc1Cl	2	27	-1	-5	.	.
CN(C)c1cccc(Nc2ccnc3c(-c4ccc(O)cc4)cnn23)c1	1	-9	0	-38	.	.
COc1ccc(S(=O)(=O)N/N=C(/C)c2ccc(Cl)cc2)cc1	0	-7	0	-6	.	.
COc1ccc(CCn2c(C)cc(C(=O)CSc3nnc(C)s3)c2C)cc1	0	-2	0	4	.	.
C1=CC2CC1CC2CN1CCN(C2CCCCCC2)CC1 (stereo not given)	0	55*	0	14	-3	-6
COc1ccc(-c2n[nH]c(=S)n2/N=C/c2cc(OC)ccc2OC)cc1	1	55*	0	10	-14	6
Cc1ccc2c(c1)nnn2C1CCN(CC(=O)Nc2ccccc2)CC1	0	-4	0	6	.	.
CN(Cc1ccc(OCC(O)CN2CCc3ccccc3C2)cc1)Cc1cccnc1 (stereo not given)	0	-12	0	1	.	.
CCN(CC)CCn1c(-c2ccc(Cl)cc2)cn2c3ccccc3nc12	-1	3	0	10	.	.
CCOC(=O)c1ccccc1NC(=O)CN(c1ccc(OC)c(Cl)c1)S(C)(=O)=O	0	13	0	-3	.	.
CN1CCN(CCOc2ccc(C=O)cc2)CC1	-1	74*	0	-44	6	14
CN1CCN(Cc2ccc(-c3ccccc3)cc2)CC1	-1	61*	0	-14	15	6
COc1ccc(/C=c2\sc3nc(-c4ccncc4)nn3c2=O)cc1OC	-1	20	0	12	.	.
